{"source": "PubChem BioAssay (Tox21)", "note": "Records with an inconclusive call do not appear. A number with no mark means an inactive call. Activity calls are given as the source filed them. The call rests on the fitted dose curve. On the % scale 0 is the no-effect control and ±100 the full control effect; potency means the concentration at half of the fitted maximal effect.", "data": [{"target": "Muscarinic acetylcholine receptor M1 (Homo sapiens) (UniProt P11229)", "sequence (P11229 whole entry, looked up)": "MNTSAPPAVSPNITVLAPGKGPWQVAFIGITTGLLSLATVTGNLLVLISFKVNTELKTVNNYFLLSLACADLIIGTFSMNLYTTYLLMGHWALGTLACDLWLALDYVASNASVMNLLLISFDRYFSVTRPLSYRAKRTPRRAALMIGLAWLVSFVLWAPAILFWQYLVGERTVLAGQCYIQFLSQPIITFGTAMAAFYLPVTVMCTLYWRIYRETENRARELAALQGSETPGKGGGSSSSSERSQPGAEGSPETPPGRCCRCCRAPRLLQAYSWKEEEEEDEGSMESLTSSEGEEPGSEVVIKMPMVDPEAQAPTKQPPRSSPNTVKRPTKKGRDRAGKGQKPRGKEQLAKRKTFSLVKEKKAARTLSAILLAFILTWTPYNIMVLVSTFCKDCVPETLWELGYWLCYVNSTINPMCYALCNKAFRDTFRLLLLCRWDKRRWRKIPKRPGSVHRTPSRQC", "test": "Cholinergic receptor muscarinic 1 (CHRM1) small molecule antagonists, cell-based qHTS assay (AID 1963588); further: nearly all actives have a fitted effect of over 40% in size", "conditions": "CHRM1-CHO antagonist mode, calcium flux fluorescence; series mostly up to 61.5 µM; activity, negative = inhibition: at the top concentration", "text": "National Center for Advancing Translational Sciences [NCATS]\nDivision of Preclinical Innovation [DPI]\nU.S. Environmental Protection Agency [EPA]\nNational Institutes of Environmental Health Sciences [NIEHS]\nNational Toxicology Program [NTP]\nU.S. Food and Drug Administration [FDA]\nThe CHRM1 is a muscarinic receptor. This receptor plays a crucial role in learning and memory processes and has long been identified as a promising therapeutic target for the improvement of cognitive decline in Alzheimer's disease (AD). The CHRM1-CHO cell line stably expressing human muscarinic acetylcholine receptor M1 (CHRM1) can be used for screening agonists and antagonists of interactions between CHRM1 and its ligands. The CHRM1-CHO Calcium Flux Assay is a homogeneous fluorescence-based assay for detecting the intracellular calcium level using FDSS kinetic plate reader system.\nTox21 Assay Protocol Summary:\nCHRM1-CHO cells were dispensed at 1000 cells/3uL/well in 1536-well black-clear bottom plates using a Multidrop Dispenser. After the assay plates were incubated at a 37 C/5% CO2 incubator for 18 h, 3 uL of Dye Loading Buffer was transferred to the assay plate by a Flying Reagent Dispenser. The assay plates were incubated at 37 C for 1h. For antagonist mode, 23 nL of compounds dissolved in DMSO, positive controls or DMSO only was transferred to the assay plate by a pin tool. After 5 min incubation at room temperature, 1.5 uL of acetylcholine at 50nM was added to each well. The fluorescence intensity in the plates was measured using FDSS 7000EX kinetic plate reader for 3 min at 1 sec intervals. Each test compound was measured at 15 concentrations in three independent runs.", "values": [{"smiles": "OCC(O)[C@@H](O)[C@H](O)[C@H](O)CO[C@H]1O[C@H](CO)[C@@H](O)[C@H](O)[C@H]1O", "note": "(stereo not given in full)", "activity, negative = inhibition": "10.6%"}, {"smiles": "Cc1cccc(C)c1NC(=O)c1cc(S(N)(=O)=O)c(Cl)cc1O", "Potency": "3.3 nM (active)"}, {"smiles": "O=C(O)c1cccc(C(=O)O)n1", "activity, negative = inhibition": "2.42%"}, {"smiles": "C[Si](NC1CCCCC1)(NC1CCCCC1)NC1CCCCC1", "activity, negative = inhibition": "5.21%"}, {"smiles": "C[N+]1(C)CCC(=C(c2ccccc2)c2ccccc2)CC1", "Potency": "13 nM (active)"}, {"smiles": "COc1ccccc1N1CCN(CCCCNC(=O)c2ccc(-c3ccc(C(C)=O)cc3)cc2)CC1", "Potency": "1030 nM (active)"}, {"smiles": "CC(C)=CCC/C(C)=C/CC/C(C)=C/CO", "activity, negative = inhibition": "1.53%"}, {"smiles": "C=CCc1ccccc1OCC(O)CNC(C)C", "note": "(stereo not given)", "activity, negative = inhibition": "-1.68% [at 28.3 µM]"}, {"smiles": "CC(=O)Nc1ccc(N)cc1", "activity, negative = inhibition": "1.57%"}, {"smiles": "CC(=O)c1ccc(C(C)=O)cc1", "activity, negative = inhibition": "11.2%"}, {"smiles": "CCCOC(=O)c1ccc(N)cc1", "activity, negative = inhibition": "-9.71% [at 28.3 µM]"}, {"smiles": "CN(C)CCN1CCOCC1", "activity, negative = inhibition": "-7.48%"}, {"smiles": "Cc1ccc(OC(=O)c2ccccc2O)cc1", "activity, negative = inhibition": "-10.4%"}, {"smiles": "C=C(C)C1CC=C(C)C(O)C1", "note": "(stereo not given)", "activity, negative = inhibition": "-3.04%"}, {"smiles": "c1ccc(CN(CC2=NCCN2)c2ccccc2)cc1", "activity, negative = inhibition": "5.68% [at 28.3 µM]"}, {"smiles": "CCCCCCC/C=C/C=O", "activity, negative = inhibition": "7.07%"}, {"smiles": "CCCCC(CC)COC(=O)c1ccccc1O", "note": "(stereo not given)", "activity, negative = inhibition": "0.534% [at 28.3 µM]"}, {"smiles": "O=C(NCCO[N+](=O)[O-])c1cccnc1", "activity, negative = inhibition": "-2.89% [at 28.3 µM]"}, {"smiles": "c1cnc2c(n1)CCCC2", "activity, negative = inhibition": "8.24%"}, {"smiles": "Cc1cccc(C)n1", "activity, negative = inhibition": "21%"}, {"smiles": "O=P(O)(O)Oc1ccccc1", "activity, negative = inhibition": "14.5%"}, {"smiles": "CN(C)CCOC1=Cc2ccccc2Sc2ccc(Cl)cc21", "activity, negative = inhibition": "-14.4% [at 28.3 µM]"}, {"smiles": "C=CC(C)(CCC=C(C)C)OC(=O)C(C)C", "note": "(stereo not given)", "activity, negative = inhibition": "3.59%"}, {"smiles": "Cc1cccc(C)c1OCC(=O)N[C@@H](Cc1ccccc1)[C@@H](O)C[C@H](Cc1ccccc1)NC(=O)[C@H](C(C)C)N1CCCNC1=O", "activity, negative = inhibition": "9.06% [at 28.3 µM]"}, {"smiles": "C=C(C)CCO", "activity, negative = inhibition": "3.56%"}, {"smiles": "O=C(Nc1cccc2c(=O)cc(-c3nn[nH]n3)oc12)c1ccc(OCCCCc2ccccc2)cc1", "activity, negative = inhibition": "7.72% [at 28.3 µM]"}, {"smiles": "CCN(CC)C(C)=O", "activity, negative = inhibition": "-14%"}, {"smiles": "Clc1cc(Cl)nc(Cl)n1", "activity, negative = inhibition": "-5.72%"}, {"smiles": "CCCCCCCCCCCCCCN(C)C", "activity, negative = inhibition": "5.47% [at 12.6 µM]"}, {"smiles": "CCC(=O)Oc1ccc2c(c1)CC[C@@H]1[C@@H]2CC[C@@]2(C)[C@H]1C[C@@H](OC(=O)CC)[C@@H]2OC(=O)CC", "activity, negative = inhibition": "9.61% [at 28.3 µM]"}, {"smiles": "COc1cccc(-c2ccc(/C=C\\CN3CCCCCC3)cc2Cl)c1", "Potency": "836 nM (active)"}, {"smiles": "CCOC(=O)C(=O)CCc1ccccc1", "activity, negative = inhibition": "14.3% [at 28.3 µM]"}, {"smiles": "COC(=O)CS", "activity, negative = inhibition": "22.6%"}, {"smiles": "CC(=O)c1cccnc1", "activity, negative = inhibition": "4.94%"}, {"smiles": "CCN(CCCCOC(=O)c1ccc(OC)c(OC)c1)C(C)Cc1ccc(OC)cc1", "note": "(stereo not given)", "Potency": "163 nM (active)"}, {"smiles": "Cc1cc(-n2nc3ccc(Cl)cc3n2)c(O)c(C(C)(C)C)c1", "activity, negative = inhibition": "7.11% [at 28.3 µM]"}, {"smiles": "CC1=C(CC=O)C(C)(C)CCC1", "activity, negative = inhibition": "5.7%"}, {"smiles": "CC(=O)O[C@@H]1CC2CCC1(C)C2(C)C", "note": "(stereo not given in full)", "activity, negative = inhibition": "28.6%"}, {"smiles": "Clc1nc(C(Cl)(Cl)Cl)c(Cl)c(Cl)c1Cl", "activity, negative = inhibition": "-21%"}, {"smiles": "Cc1cccc([N+](=O)[O-])c1C(=O)O", "activity, negative = inhibition": "5.07%"}]}]}
